Bioassay records (PubChem BioAssay)
Compounds with a hit are over-represented: about 7.3% of the library has one in this group of screens.
SMN2 splice enh – qHTS Assay for Enhancers of SMN2 Splice Variant Expression | Potency, µM (top dose mostly 46.1 µM), inactives show at the top dose activity change, positive = activation, actives largely listed as activators | HEK293 SMN2-luciferase splicing reporter, luminescence, 30-36 h | hit rate 2.8% among 210,000; also: % of control where 0% means no effect; nearly all actives have a fitted effect of over 55% in size
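HEK293 cells carry an SMN2 minigene-luciferase reporter in which exon 7 inclusion puts luciferase in frame. Cells were seeded at 2000 cells/well, attached for 10-12 hours, then exposed to compounds for 30-36 hours at 37C before ONE-Glo luminescence.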
NPC1 promoter act – qHTS Assay for NPC1 Promoter Activators; Huh7 NPC1 promoter luciferase reporter, 24 h; Potency, µM (doses to about 9.22 µM), without a hit: at the top dose activation, hits mostly activators; hit rate 2.4% among 320,000; AID 485313, 2010; also: % of control where 0% means no effect; nearly all actives have a fitted effect of over 60% in size
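Stable NPC1-promoter luciferase Huh7 line; cpd (DMSO) 24 h, 37 °C, 5% CO2; Amplite luciferase reagent 10 min RT; luminescence readout. qHTS format.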
Rab9 prom act – qHTS Assay for Rab9 Promoter Activators | Huh7 Rab9 promoter-luciferase reporter, luminescence, 24 h | Potency, µM (series often up to 9.22 µM), without a hit: at the highest dose activation, negative = inhibition, hits mostly activators | hit rate 2.8% among 320,000; also: % of control where 0% means no effect; nearly all actives have a fitted effect of over 60% in size
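Cell-based reporter: Huh7 stable for Rab9 promoter-driven luciferase, plated in reduced-serum medium with 10% FBS at 1500 cells/well, compound-treated 24 h at 37 °C, luminescence read after 10 min reagent.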
ELG1 genotox – qHTS screen for small molecules that induce genotoxicity in human embryonic kidney (HEK293T) cells expressing luciferase-tagged ELG1; HEK293T ELG1-luciferase reporter, luminescence, 16 h; Potency, µM (highest dose often 46 µM), without a hit: at the top dose activity change, positive = activation, most hits filed as activators; hit rate 1.3% among 330,000; also: % of control where 0% means no effect; nearly all actives have a fitted effect of over 60% in size
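16 hr compound incubation (37 °C, 5% CO2) of HEK293T cells carrying luciferase-tagged ELG1; luciferase then measured by ONE-Glo luminescence after 30 min at RT.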
FLuc counter – qHTS profiling assay for firefly luciferase inhibitor/activator using purifed enzyme and Km concentrations of substrates (counterscreen for miR-21 project) | Luciferin 4-monooxygenase (Photinus pyralis), P08659 | purified FLuc, Km substrates, luminescence inhibition | Potency, µM (doses to about 57.5 µM), inactives show top-dose activity change, negative = inhibition, hits mostly inhibitors | hit rate 6.9% among 360,000 | AID 588342, 2011;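 also: plate controls were vehicle for no effect and reference inhibitor for full effect; nearly all actives have a fitted effect of over 55% in size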
Target sequence (P08659 whole entry, looked up): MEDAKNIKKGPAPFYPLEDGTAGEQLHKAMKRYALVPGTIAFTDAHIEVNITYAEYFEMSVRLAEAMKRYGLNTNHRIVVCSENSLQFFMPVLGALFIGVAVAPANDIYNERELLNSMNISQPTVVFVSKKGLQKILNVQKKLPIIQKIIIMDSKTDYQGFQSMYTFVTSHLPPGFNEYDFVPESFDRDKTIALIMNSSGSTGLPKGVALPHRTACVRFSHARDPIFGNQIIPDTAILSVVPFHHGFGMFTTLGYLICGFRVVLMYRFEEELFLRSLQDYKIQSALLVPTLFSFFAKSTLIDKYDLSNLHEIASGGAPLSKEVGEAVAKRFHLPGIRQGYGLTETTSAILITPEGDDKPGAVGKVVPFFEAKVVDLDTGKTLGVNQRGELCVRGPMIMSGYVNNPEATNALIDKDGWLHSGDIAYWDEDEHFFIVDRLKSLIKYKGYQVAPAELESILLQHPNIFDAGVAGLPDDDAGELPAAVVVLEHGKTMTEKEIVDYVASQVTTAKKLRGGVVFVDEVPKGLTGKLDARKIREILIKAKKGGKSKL
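Purified P. pyralis luciferase, 10 nM final, with Km-level 10 uM D-luciferin and 10 uM ATP in 50 mM Tris acetate pH 7.5, 10 mM Mg acetate, 0.01% Tween-20, 0.05% BSA; 6-point qHTS titration about 60 µM downward; luminescence read.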
p53 reactivation – qHTS assay for re-activators of p53 using a Luc reporter. H1299 p53-A138V BP100-luciferase reporter, luminescence, 24 h. Potency, µM (series often up to 92.2 µM), for the others: at the highest dose activity change, positive = activation, actives largely listed as activators. hit rate 0.063% among 320,000. AID 504706, 2011; also: % of control where 0% means no effect; nearly all actives have a fitted effect of over 45% in size
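p53-null H1299 cells stably carrying temperature-sensitive p53-A138V and a BP100-luciferase reporter were pinned with compounds (4-point, 1:5 series) and held 24 hrs at 37 deg C. Luminescence was read 10 min after detection reagent.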
* marks the source's active call; other numbers are inactive results; ? = inconclusive; nt = not tested or not shown; [ ] = another dose, or the depositor's remark. Calls follow the shape of the dose curve; as a rule, active = well fitted curve in the direction sought with a large enough effect; inconclusive = small, poorly fitted or top-dose-only effect, or another doubt; inactive = no such curve, though single readings can be large; an effect the other way counts as inactive or inconclusive. Potency is read from the fitted curve at half-maximal effect.

SMILES | SMN2 splice enh | NPC1 promoter act | Rab9 prom act | ELG1 genotox | FLuc counter | p53 reactivation
COc1cc(CCNC(=O)c2ccc3c(c2)c(C)c(C)n3Cc2cccc(C)c2)cc(OC)c1OC | nt | nt | nt | nt | -11.6% | nt
CCCOc1ccc(C2=NC(c3ccc(F)cc3)=Nc3ccc(OC)cc3N2)cc1 | 13.4% | nt | nt | nt | -16.8% | nt
O=C(N/N=C/c1cccnc1)c1cc(-c2cccs2)nc2ccccc12 | 0.2% | -6.1% | -5.3% | -6.4% | 23.9µM* | 2.8%
COc1ccc(C(C)=O)cc1CSc1nc(Nc2ccc(F)c(F)c2)c2ccccc2n1 | nt | nt | nt | nt | 2.4% | nt
CCOc1ccc(OCc2cccc(C(=O)N3CCCC3)c2)cc1 | 2.82µM* | 0.355µM* | 0.447µM* | 0.651µM* | 3.01µM* | ?
Cc1c(CCOC(=O)c2cc([N+](=O)[O-])cc([N+](=O)[O-])c2)sc[n+]1CCCCS(=O)(=O)[O-] | -21.2% | 0.0% | 3.2% | -1.3% | -2.1% | 0.4%
CC(C)Cn1nnnc1S(=O)(=O)Cc1ccccc1 | -4.5% | nt | nt | nt | nt | nt
Cc1cc(CNC(=O)c2cc(COc3ccc(F)c(F)c3)on2)nn1C | nt | 2.82µM* | 1.26µM* | ? | ? | -14.1%
COc1ccc(NC(=O)Cn2c(=O)n(Cc3ccco3)c(=O)c3sc4ccccc4c32)cc1Cl | -7.2% | nt | nt | nt | -2.4% | nt
CCSC1=C(C#N)C2(CCCCC2)C(C#N)=C(N)N1 | -13.0% | -4.6% | 12.6% | -1.5% | 6.01µM* | -5.9%
CN1CCN(C(c2ccccc2)c2sc3nc(-c4ccco4)nn3c2O)CC1 (configuration not stated) | nt | nt | nt | nt | 2.5% | nt
Nc1nc2nn(-c3ccccc3)nc2c(=O)[nH]1 | nt | 2µM* | 2.82µM* | ? | 4.78µM* | 12.9%
Cc1cc(Nc2cc(Cl)ccc2C)n2nc(Cc3ccccc3)nc2n1 | 9.7% | nt | nt | nt | 0.0% | nt
COc1ccc(-c2cc(-c3ccccc3O)[nH]n2)cc1OC | ? | ? | 3.98µM* | 20.6µM* | 2.39µM* | ?
COc1ccc2cc(CCNC(=O)c3cccs3)c(=O)[nH]c2c1 | 6.31µM* | 2.82µM* | 2µM* | ? | 10.7µM* | ?
Cc1cc(C)c2oc(-c3ccc(Cl)c(NC(=O)c4ccc(C#N)cc4F)c3)nc2c1 | ? | -3.9% | -15.6% | 8.9% | 16.9µM* | 10.1%
CCOc1cnc(-c2c(-c3c(Cl)cccc3Cl)noc2C)o1 | -9.1% | -0.5% | 2.2% | 1.0% | -2.1% | -3.7%
Cc1ccc(NC(=O)CSc2nnc(-c3cccnc3)n2-c2ccc(C)cc2)cc1 | 11.4% | -0.8% | -0.9% | 4.4% | 0.7% | -8.2%
CC(=O)c1ccc(S(=O)(=O)Nc2cccc(-c3ccc(N4CCCCC4)nn3)c2)cc1 | nt | nt | nt | nt | 1.51µM* | nt
CC1Cn2cc(C(=O)Nc3ccccc3C(F)(F)F)c(=O)c3c(Cl)ccc(c32)O1 (configuration not stated) | nt | -1.5% | -5.3% | nt | 6.1% | nt
CC(C)Cn1cc(NC(=O)NCc2cccc(Cl)c2)c2ccccc2c1=O | nt | nt | nt | nt | 2.8% | nt
CCC(Oc1ccccc1)C(=O)Nc1ccccc1OCc1cc(=O)n2ccccc2n1 (configuration not stated) | nt | nt | nt | nt | 6.4% | nt
CCN(CC)c1ccc(NC(=O)c2cc(C)nc3c2c(C)nn3-c2ccc(C)cc2)c(C)c1 | nt | nt | nt | nt | -6.3% | nt
O=C(O)c1ccc(NC(=O)c2ccccc2NC(=O)c2ccccc2Cl)cc1 | nt | -1.6% | -2.2% | 0.9% | 19µM* | -4.5%
Cc1ccccc1NC(=O)/C(C#N)=C\c1cc(C)n(-c2ccc(C(=O)O)cc2)c1C | nt | -2.6% | -0.9% | 0.0% | -14.2% | -6.4%
SMILES | SMN2 splice enh | NPC1 promoter act | Rab9 prom act | ELG1 genotox | FLuc counter | p53 reactivation
O=C(CCCCl)Nc1nc(-c2ccc3c(c2)OCCO3)cs1 | nt | 3.55µM* | 3.16µM* | 5.8µM* | 10.7µM* | ?
Cc1cc(C)cc(Nc2nc3ccccc3nc2-n2nc(C)cc2C)c1 | 4.3% | nt | nt | nt | -3.3% | nt
CN(C)c1ccc(NC(=O)c2cn(-c3ccccc3)nc2-c2cccs2)cc1 | 23.3% | 13.2% | 5.5% | 10.7% | 6.75µM* | 2.6%
CCOc1ccc(NC(=O)Nc2cccc(C)n2)cc1 | 28.3% | 3.55µM* | 2.51µM* | 16.2% | ? | 5.2%
Cc1c(C(=O)Nc2nc(-c3ccc(F)cc3)ns2)oc2ccc(Cl)cc12 | 8.6% | nt | nt | nt | -8.4% | nt
Cc1cccc(NC(=O)C(NS(=O)(=O)c2cccc3nsnc23)c2ccccc2)c1C (configuration not stated) | 0.4% | nt | nt | nt | 1.6% | nt
CCn1nc(NS(=O)(=O)c2cccc3nonc23)c2cc3ccc(C)cc3nc21 | nt | 0.9% | 2.8% | 3.6% | 30.1µM* | -3.4%
NCCCCN | -11.3% | 1.4%[46.1 µM] | -4.9%[46.1 µM] | nt | nt | nt
CC(=O)c1cc(NC(=O)c2ccc(C)cc2)c(=O)oc1/C=C/N(C)C | ? | -1.1% | 20.7% | 3.1% | 5.36µM* | 8.9%
Cc1ccc(C)c(NC(=O)C(=O)NCCc2csc3nc(-c4ccccc4C)nn23)c1 | nt | nt | nt | nt | -6.7% | nt
COC(=O)c1c(-c2ccc(C)cc2)csc1NC(=O)c1c(-c2ccccc2)noc1C | 68.3% | -2.0% | -1.1% | -2.3% | 0.3% | 2.8%
O=c1c2c3c(sc2ncn1/N=C/c1ccccc1)CCCC3 | 20µM* | 24.8% | 22.5% | ? | 10.7µM* | 17.4%
CCN(CC)S(=O)(=O)c1ccc(Nc2ccc(-c3ccc4c(c3)OCCO4)nn2)cc1 | -13.5% | -6.4% | 17.6% | 8.0% | 10.7µM* | 16.9%
Cc1ccc2c(c1)C(=O)OC(C(=O)Nc1ncc(Cc3ccc(C(C)C)cc3)s1)C2 (configuration not stated) | 7.5% | nt | nt | nt | 2.6% | nt
CNC(=O)c1ccc(NC(=O)c2ccc3c(=O)n4c(nc3c2)CCC4)cc1 | nt | -2.3% | 1.0% | -0.5% | -10.0% | -3.8%
Cc1ccc(NCC(=O)N/N=C/c2cc3ccccc3nc2Cl)cc1 | -5.7% | -2.3% | -4.4% | 5.0% | 15.1µM* | 14.8%
O=C(CSc1ccc(Cl)cc1)Nc1cccc(-c2nc3ccccc3[nH]2)c1 | 2.82µM* | 16.5% | ? | 19.7% | -6.7% | ?
COc1ccc(NC(=O)CN(C)C(=O)c2cn(-c3ccccc3)nc2-c2ccc(F)cc2)cc1 | nt | -1.1% | 1.4% | -3.6% | 21.3µM* | -0.2%
COc1ccc(/C=C/c2noc(-c3ccccc3O)n2)cc1 | 26.8% | ? | 26.5% | ? | 3.79µM* | ?
CC(=O)Nc1ccc(NC(=O)C(C)OC(=O)CNC(=O)c2ccc(-c3ccccc3)cc2)cc1 (configuration not stated) | nt | 8.9% | 0.9% | 15.7% | ? | -0.2%
COc1ccc(/C=C/C(=O)Nc2nc(C)c(C(=O)N(C)C)s2)cc1OC | 1.0% | 1.9% | 5.0% | 6.7% | -3.0% | -2.4%
